Experimental findings from PubChem BioAssay AID485367 (National Center for Advancing Translational Sciences (NCATS), 2010) are described below.

Each structure is given as a SMILES string. In all, about 330,000 compounds went through this assay and about 560 (0.17%) were called active. Another 1% or so got no clear call; they are omitted. The call rests on the fitted dose curve; in most records, active means well fitted inhibition curve with a large enough effect; inconclusive means small, poorly fitted or top-dose-only effect, or effect the other way; inactive means flat fitted curve, though single readings scatter. The list comes from a sample in which actives are over-represented; it also holds similar structures and randomly drawn compounds. Where a call stands in place of a potency, no number is given.
Potency means the concentration at half of the fitted maximal effect.

The target in this test is ATP-dependent 6-phosphofructokinase (Trypanosoma brucei brucei) (UniProt O15648). Nature of the test: qHTS Assay to Find Inhibitors of T. brucei phosphofructokinase. Further: nearly all actives have a fitted effect of over 60% in size. To be noted: T. brucei PFK, ADP-Glo luminescence; series mostly up to 57.5 µM. In short, it runs like this: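 Activity is normalized to no-enzyme wells (full inhibition) and 1.25 nM enzyme wells (no inhibition). Reaction: 0.5 mM F6P, 0.1 mM ATP, 45 min RT, ADP-Glo luminescence; concentration-response curves fitted and classed by quality.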
ATP-dependent 6-phosphofructokinase (Trypanosoma brucei brucei), sequence (O15648 whole entry, looked up): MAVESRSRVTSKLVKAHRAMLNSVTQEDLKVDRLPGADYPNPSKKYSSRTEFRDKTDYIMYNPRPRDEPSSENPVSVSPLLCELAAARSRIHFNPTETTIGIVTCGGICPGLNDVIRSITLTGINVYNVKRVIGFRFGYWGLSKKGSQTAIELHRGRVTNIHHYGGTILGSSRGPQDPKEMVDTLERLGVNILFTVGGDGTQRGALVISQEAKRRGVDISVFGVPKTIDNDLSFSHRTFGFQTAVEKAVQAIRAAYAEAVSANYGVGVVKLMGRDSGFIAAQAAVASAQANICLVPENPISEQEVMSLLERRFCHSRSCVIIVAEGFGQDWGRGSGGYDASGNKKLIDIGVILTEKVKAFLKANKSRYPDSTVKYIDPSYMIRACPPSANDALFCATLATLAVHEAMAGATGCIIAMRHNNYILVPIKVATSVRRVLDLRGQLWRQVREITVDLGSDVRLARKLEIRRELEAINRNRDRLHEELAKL
A general note: Quantitative high-throughput screening tests each substance at several concentrations.
For `CCOC(=O)c1c(/N=C/C2C(=O)CC(C)(C)CC2=O)sc(C)c1C`, the Potency entry was “inactive”.

On to `Cc1nc2nc(COc3ccccc3)[nH]n2c(=O)c1C`, for which the Potency entry was “inactive”.

As to `Cc1cc(C)c(S(=O)(=O)n2cc(C(C)C(N)C(=O)O)c3ccccc32)c(C)c1` (stereo unspecified), the Potency result was “inactive”.

Consider `NS(=O)(=O)c1ccc(NC(=S)Nc2ccc(Br)c(Cl)c2)cc1`, for which the Potency was 9.53 µM (active).

In the case of `COCc1ccc(C(=O)N2CCc3c([nH]c4ccccc34)C2c2ccccn2)s1` (stereo unspecified), the Potency entry is “inactive”.

For the compound `O=C(COC(=O)CCC(=O)c1cccs1)NCc1ccco1`, the Potency was 6.75 µM (active).

In the case of `CCOc1cc(CNn2c(C)nnc2SCC(=O)NC(C)(C)C)ccc1OCC(=O)NC(C)(C)C`, the Potency result was “inactive”.

On to `CCCCC(CC(C)O)c1n[nH]c(=S)n1-c1ccccc1` (stereo unspecified), for which the Potency result was “inactive”.

Consider `CCOc1ccc(Oc2nc(C)cc(OC)n2)nn1`, for which the Potency entry was “inactive”.

`O=C(COC(=O)/C=C/c1ccc(OC(F)F)cc1)NC1CCCCC1`: the Potency result is “inactive”.

Consider `COc1ccc(N2CCN(S(=O)(=O)c3ccc4c(c3)NC(=O)C(C)C(=O)N4)CC2)cc1` (stereo unspecified), for which the Potency entry is “inactive”.

Turning to `CC(C)c1ccc(N2CCN(C(=O)c3ccccc3NC(=O)/C=C(\C(=O)O)c3ccccc3)CC2)cc1`, the Potency entry is “inactive”.

Take `CCN(CC)CCCSc1nc2ccccc2s1`: the Potency result was “inactive”.

For the compound `COC(=O)CN1C(=O)N/C(=C/c2ccc(OC)c(C)c2OC)C1=O`, the Potency entry is “inactive”.

Take `O=C(CC1C(=O)NCCN1CC(c1ccccc1)c1ccccc1)NCC1CCOCC1` (stereo unspecified): the Potency result was “inactive”.

As to `O=C(COC(=O)CNS(=O)(=O)c1ccccc1)NC12CC3CC(CC(C3)C1)C2`, the Potency entry is “inactive”.

As to `COc1ccccc1NS(=O)(=O)N(C)C`, the Potency result was “inactive”.

For `O=C1CSC(=S)N1c1ccc(Cl)c(Cl)c1`, the Potency was 21.3 µM (active).

`Cc1ccc(CN(C)Cc2cc(=O)oc3cc(C)c(Cl)cc23)cc1`: the Potency entry is “inactive”.

Take `O=C(COC(=O)c1cc[n+]([O-])cc1)Nc1ccc(Cl)c(C(F)(F)F)c1`: the Potency result is “inactive”.

As to `CCOCCOC(=O)C1=C(C)N(C)C(=O)NC1c1ccccc1F` (stereo unspecified), the Potency entry was “inactive”.
